This is one part of a sample in which hits are shown more often than they occur.
Dicer inh: human Dicer pre-microRNA cleavage inhibition; Q9UPY3; cat-ELCCA pre-miR-21 Dicer processing, chemiluminescence; active compounds read high; z-score at 25 µM; 47,000 compounds, 6% hits; AID 1347074; in the data active means z-score above about 3, passing the limit was not always enough;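 further: plate controls were vehicle for no effect and no enzyme for full effect; higher signal means more uncleaved substrate so more Dicer inhibition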
Starred values were filed as active, the others as inactive.

SMILES	Dicer inh
NC(N)=NC(N)=Nc1ccc(F)cc1F	-0.23
CCc1ccc(NC2CC(=O)N(c3ccc(C)cc3Br)C2=O)cc1 (stereo unspecified)	3.3*
Cc1ccc(S(=O)(=O)NCCC2=CCCCC2)cc1	1.2
CC(C)(C)C(=O)/C(C#N)=C/c1ccc([N+](=O)[O-])s1	-1.1
FC(F)(F)c1ccccc1N/N=C/c1c(Br)sc2ccc(Cl)cc12	2.3
O=C(CN1C(=O)c2ccccc2C1=O)Nc1cccc(-n2cccc2)c1	0.78
COc1ccc(/C=C(\C#N)C(N)=O)cc1Br	-0.73
Cc1nnc(N2C(=O)C(O)=C(C(=O)c3ccco3)C2c2ccccc2)s1 (stereo unspecified)	1.2
Cc1ccc(NC(=O)CC(CC(=O)O)c2ccccc2)nc1 (stereo unspecified)	3.7*
Cc1cc(C)n(S(=O)(=O)c2ccc(-c3ccccn3)s2)n1	-1.2
O=C(N=S1CCN(c2ncc(C(F)(F)F)cc2Cl)CC1)Nc1ccc(Cl)cc1	-1.4
N#Cc1ccc(C(=O)COc2ncnc3cc(Cl)ccc23)cc1	-1.1
O=C(Nc1ccc(F)c(Cl)c1)c1cccnc1Sc1cccs1	-2.4
CCCCSC1=C(C#N)C(=O)NC(c2ccc(C(=O)O)cc2)S1 (stereo unspecified)	-1.4
Cc1ccn2c(-c3csc(Nc4ccc(O)cc4)n3)c(C)nc2c1	7.1*
CSc1sc(-c2ccnc(SCc3ccc(Cl)cc3)n2)c(-c2ccccc2)c1C#N	-0.87
Cn1c(=O)c2c3nc4cc(F)ccc4cc3c(=O)n(C)c2n(C)c1=O	-1.5
COc1ccc(OC)c(CN2CCN(C3CCC(C)CC3)CC2)c1 (stereo unspecified)	5.8
CS(=O)(=N/C=C(\C#N)S(=O)(=O)c1ccccn1)c1ccc(Cl)cc1 (stereo unspecified)	1.2
Nc1c(-c2nc(-c3ccccc3)cs2)c2ccccn2c1C(=O)c1cccs1	0.81
O=C(Oc1ccc(OC(=O)c2cccnc2)c(Cl)c1)c1cccnc1	0.98
CCOc1ccc(C2C(C(=O)OCc3ccccc3)=C(C)NC3=C2C(=O)CC(C)(C)C3)cc1OC (stereo unspecified)	0.34
CCOC(=O)c1sc(N2C(=O)c3oc4ccc(F)cc4c(=O)c3C2c2ccc(F)cc2)nc1C (stereo unspecified)	0.09
COc1ccc2c(c1)-c1nc(NC(=O)c3ccco3)sc1CC2	5*
CCOC(=O)COc1ccc2c(c1)OC(C)(C)CC2=O	-1.5
SMILES	Dicer inh
CCN(C(=O)c1cnc(Oc2ccccc2)cc1C(F)(F)F)c1ccc(Cl)cc1	-1.8
CCCN(c1nc(C)cc(OC)n1)S(=O)(=O)c1ccccc1Cl	6.1*
COc1ccc(OC)c(SCC(=O)O)c1	-1.8
Cc1cc(C)c(NS(=O)(=O)c2ccc3[nH]c(=O)[nH]c3c2)c(C)c1	1.9
Cc1ccc(Cl)c(NC2=CC(=O)CC(C)(C)C2)c1	-1.3
CC1CCc2c(sc3nnn(CC(=O)N4CCCC4)c(=O)c23)C1 (stereo unspecified)	-0.75
Cc1cc(C)nc(SCC(=O)c2cccs2)n1	2.4
CCOC(=O)c1csc2c1CCCC2=O	-0.06
Cc1nc2ccc(Br)cc2c(C(=O)O)c1I	1
CC(C)(C)NC(=S)Nc1cc(Cl)ccc1Cl	1.6
Cc1cccc(NCN2C(=O)CCC2=O)n1	-0.35
Cc1cc(N=CNOC(=O)c2nn(-c3ccccc3)nc2C)no1	-0.95
CC(C)NC(=O)c1cc2n(n1)C(C(F)(F)F)CC(c1ccc(Br)cc1)N2 (stereo unspecified)	1.8
CCOC(=O)C1=C(C)NC2=C(C(=O)CCC2)C1c1ccc(OC(C)=O)c(OC)c1 (stereo unspecified)	13
CNC(=S)NNC(=O)CSc1cc(C(F)(F)F)nc2ccccc12	-0.64
CCN(CC)CCCC(C)Nc1nc(C)nc2cc(Cl)ccc12 (stereo unspecified)	-0.22
COc1ccc2cc(CCC(C)=O)ccc2c1	7
O=C(c1ccncc1)N(c1ccc2oc(=O)sc2c1)S(=O)(=O)c1ccc(F)cc1	3.2*
CN(Cc1ccc(-n2cccn2)cc1)C(=O)c1cnn2c(C(F)(F)F)cc(-c3ccco3)nc12	1.1
Cc1csc(NS(=O)(=O)c2ccc(Cl)cc2)c1-c1nc2ccccc2s1	4.2*
CCCc1cc(=O)[nH]c(SCc2ccc(Cl)cc2Cl)n1	-3.8
CN(C)c1nc(N2CCOCC2)nc(N(c2ccccc2)c2ccccc2)n1	0.61
O=C1c2ccccc2-c2ccc(Br)cc21	1.3
COc1cc(C(=O)NN(C)C)cc(OC)c1OC	0.22
Cc1ccc(-c2c3c(=O)n(C)c(=O)n(C)c3c3cccnn23)cc1	0.09
SMILES	Dicer inh
O=[N+]([O-])c1ccsc1Oc1ccc(Cl)cc1Cl	4.2*
O=c1c2cnn(-c3ccccc3)c2nnn1/N=C/c1ccc([N+](=O)[O-])cc1	3.3*
CCCC(=O)N(c1ccc2oc(=O)sc2c1)S(=O)(=O)c1ccc(Cl)cc1	2.1
CN1CCN(C2=Nc3cc(Cl)ccc3Nc3ccccc32)CC1	20
S=C(NNc1ccccc1)Nc1c(Cl)cccc1Cl	-2.6
CCCCNC(=O)NCCNc1ccc(C(F)(F)F)cn1	0.14
OCCCc1nc2ccccc2n1CCCOc1ccc(Cl)cc1	0.7
COc1ccc(OC)c(CN2CCN(S(=O)(=O)c3ccc(Cl)cc3)CC2)c1	3.1*
c1ccc2[nH]c(CCCc3nc4ccccc4[nH]3)nc2c1	2.5
O=C(O)c1ccc(-n2nnnc2SCc2ccccc2Br)cc1	0.34
COC(=O)c1sc(N2C(=O)C(=O)/C(=C(/O)c3ccc(Cl)cc3)C2c2ccc(OC)cc2)nc1C (stereo unspecified)	1.9
CC(=O)c1c(C)[nH]c(-c2ccc(C)cc2)nc1=S	-0.59
CSc1nc2sc3c(c2c2nnc(SC(C)C(=O)N4CCOCC4)n12)CC(C(C)C)OC3 (stereo unspecified)	-0.67
C#CCOC(=O)NC(=O)c1c(-c2c(Cl)cccc2Cl)noc1C	3.2*
CCc1ccc2[nH]c(C(=O)NCc3cc(Cl)ccc3Cl)cc2c1	-4.1
Cc1cc2n(n1)C(c1ccc(N(C)C)cc1)Nc1c(C)cccc1-2 (stereo unspecified)	6*
Cc1ccc(C2=NN3C(C2)c2ccccc2OC3c2ccncc2)cc1 (stereo unspecified)	6.9*
COc1ccc(Br)cc1[C@@H]1Nc2ccc(C(=O)O)cc2[C@@H]2C=CC[C@@H]21	1.1
O=c1sc2ccccc2c(NCCCN2CCOCC2)c1[N+](=O)[O-]	-0.32
O=C(Nc1cccc(Cl)c1)O/N=C1/CCCc2occc21	1.6
COC(=O)C1=C(C(=O)c2ccccc2)C(c2ccccc2OC)n2nnnc2N1 (stereo unspecified)	0.01
CCN(CC)CC(=O)Nc1c(C#N)cnn1-c1ccccc1	4.7*
COC(=O)c1sc(N2C(=O)C(O)=C(C(=O)c3cccs3)C2c2ccc(C(C)C)cc2)nc1C (stereo unspecified)	2.4
CC(C)Cn1c(SCC(=O)c2ccc(Br)cc2)nc2ccccc2c1=O	-1.2
Cc1cc(NC(=O)c2ccc3c(c2)OCO3)no1	20
Cc1ccc(O)c(C2=NN3C(C2)c2ccccc2OC3c2ccncc2)c1 (stereo unspecified)	2.3
O=S(=O)(Oc1c(Cl)cccc1Cl)c1cc(Br)c(Br)s1	-0.24
